Shown are actives, neighbours in structure and some others; about 21% of the full set was active somewhere.
DRD3 agonist – qHTS of D3 Dopamine Receptor Agonist: qHTS | max activation, % | D(3) dopamine receptor (Homo sapiens), P35462 | 0.58% of 410,000 active | AID 652048, 2013 | D3R DiscoveRx beta-arrestin cells, luminescence, 90 min; in the data active = max activation above about 30%; also: 0% is about no effect
Target sequence (P35462 whole entry, looked up): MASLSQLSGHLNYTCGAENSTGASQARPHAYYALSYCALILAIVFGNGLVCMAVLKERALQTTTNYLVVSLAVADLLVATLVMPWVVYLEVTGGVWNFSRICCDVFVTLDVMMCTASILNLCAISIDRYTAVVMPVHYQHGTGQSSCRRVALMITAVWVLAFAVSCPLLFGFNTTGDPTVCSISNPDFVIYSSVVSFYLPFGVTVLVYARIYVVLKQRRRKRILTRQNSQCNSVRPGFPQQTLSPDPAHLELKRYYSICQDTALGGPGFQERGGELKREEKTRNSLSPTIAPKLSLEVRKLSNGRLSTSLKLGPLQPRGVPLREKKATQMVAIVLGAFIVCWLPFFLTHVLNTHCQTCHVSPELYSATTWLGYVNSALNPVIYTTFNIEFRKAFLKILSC
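Agonist-mode cell screen: cells plated at 1500/well and incubated overnight at 37 °C, then exposed to library compounds for 90 min at 37 °C. Detection reagent was added for 30–60 min at room temperature, and luminescence was read.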
IL-1B inflam inh – qHTS for Inhibitors of Inflammasome Signaling: IL-1-beta AlphaLISA Primary Screen. THP-1 LPS/ATP IL-1B secretion, AlphaLISA, 16 h; hits give low values. activity change, % at 57.5 µM. 4.7% of 360,000 active. AID 743279, 2014; in the data active = activity change below about -50%; inconclusive = mostly about -30% to -49%; also: % is scaled to controls: 0 for no effect and ±100 for the full control effect
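Secreted IL-1B measured by AlphaLISA bead assay after 16 h compound exposure of THP-1 cells; compounds (final up to 57.5 uM) added 1 h before LPS (250 ng/mL) and ATP (1.25 mM) stimulation; lower signal means less secretion.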
DRD3 antagonist – qHTS of D3 Dopamine Receptor Antagonist: qHTS | D3R cells, DiscoveRx beta-arrestin luminescence, antagonist mode; hits give low values | 2.5% of 360,000 active | D(3) dopamine receptor (Homo sapiens), P35462 | max response, negative = inhibition, %; in the data active = max response below about -50%; inconclusive = no clear call, values can overlap the other calls; also: % is scaled to controls: 0 for no effect and ±100 for the full control effect
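Cells plated overnight at 1500 cells/well, then exposed to library compounds with dopamine controls for 90 minutes at 37 degrees C. DiscoveRx reagent added for 30–60 minutes at room temperature; luminescence read, quantitative HTS format.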
DT40 TDP1 CPT – qHTS for Inhibitors of human tyrosyl-DNA phosphodiesterase 1 (TDP1): qHTS in cells in presence of CPT. chicken DT40 Tdp1-/-;hTDP1 cells + 20 nM CPT, ATP luminescence, 48 h. Potency, µM (series often up to 46.2 µM), inactives show top-dose activity change, negative = growth inhibition, most hits filed as inhibitors. 12% of 420,000 active. AID 686979, 2013; also: potency is read from the fitted curve at half-maximal effect; % is scaled to controls: 0 for no effect and ±100 for the full control effect; nearly all actives have a fitted effect of over 55% in size
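Chicken DT40 Tdp1-/- cells stably complemented with human TDP1 were seeded at 400 cells/well in medium containing 20 nM camptothecin, exposed to pin-transferred compounds, and grown at 37 °C for at least 48 hr. Viability was read as ATP luminescence.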
ClpP mod – qHTS Assay for Activators of ClpP. ATP-dependent Clp protease proteolytic subunit (Bacillus subtilis (strain 168)), P80244. purified B. subtilis ClpP, FRET peptide cleavage, 20 min. Potency, µM (titrated, usually from 57.5 µM), for the others: at the top dose activity change, negative = active. 1.9% of 340,000 active. AID 651965, 2013; active = well fitted falling curve with a large enough effect; inconclusive = small, poorly fitted or top-dose-only effect; inactive = no such curve, though single readings can be large or run the other way; also: potency is read from the fitted curve at half-maximal effect; the source files actives as falling curves though it sought activators and does not explain the sign; nearly all actives have a fitted effect of over 65% in size
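Buffer: 100 mM Tris/HCl pH8, 100 mM KCl, 0.05% low protease BSA, 2.5% glycerol, 0.01% Tween-20. ClpP 10 microg/mL final; 20 min RT; delta FRET normalized to ADEP and DMSO controls.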
DT40 TDP1 no CPT – qHTS for Inhibitors of human tyrosyl-DNA phosphodiesterase 1 (TDP1): qHTS in cells in absence of CPT. DT40 Tdp1-/- hTDP1 cells, no CPT, ATP luminescence, 48 h. Potency, µM (highest dose often 46.2 µM), for inactives: at the highest dose activity change, negative = growth inhibition, usual class: inhibitors. 15% of 420,000 active. AID 686978, 2013; also: potency is read from the fitted curve at half-maximal effect; % is scaled to controls: 0 for no effect and ±100 for the full control effect; nearly all actives have a fitted effect of over 55% in size
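DT40 Tdp1-/-;hTDP1 cells, no CPT (DMSO vehicle only), 400 cells/well; compounds pin-transferred; ≥48 hr, 37 °C; CellTiter-Glo 30 min RT dark, luminescence read.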
* marks the source's active call; other numbers are inactive results; u = inconclusive; x = no result given; ! = a repeat was not active. Unless noted, calls follow the shape of the dose curve; as a rule, active = well fitted inhibition curve with a large enough effect; inconclusive = small, poorly fitted or top-dose-only effect; inactive = flat fitted curve, though single readings scatter.

SMILES	DRD3 agonist	IL-1B inflam inh	DRD3 antagonist	DT40 TDP1 CPT	ClpP mod	DT40 TDP1 no CPT
CC1(O)CC2C(CC1O)C2(C)C (centres undefined)	x	x	x	-3.0%	x	-37.2%
O=C(CC(=O)c1ccccn1)c1ccccc1	7.6	59.8	u	20.6µM*	-2.7%	16.4µM*
COc1cc(CNCCc2ccc(S(N)(=O)=O)cc2)ccc1OCC(=O)NC(C)(C)C	-2.0	-4.8	1.8	0.2%	-1.5%	-4.6%
CC(=O)Nc1cccc(-c2ccnc3c2CC(C)(C(=O)Nc2cccnc2)O3)c1 (centres undefined)	-5.2	27.9	11.6	-28.4%	-12.5%	-29.3%
Cc1cccc(OCCOC(=O)c2c(-c3ccccc3)noc2C)c1	5.6	33.2	6.7	u	x	23.1µM*
COc1ccc(-c2noc(CNC(=O)c3ccc4c(c3)OCO4)n2)cc1OC	3.0	4.2	24.1	-9.5%	x	-5.7%
CC1CCN(C(=O)C2CCCN(S(=O)(=O)c3ccc4c(c3)CC(C)N4C(=O)C3CC3)C2)CC1 (centres undefined)	4.5	15.1	21.1	u	0.4%	u
Cc1cc(C)c(CN2C(=O)c3ccccc3S(=O)(=O)c3ccc(C(=O)OCC4CCCO4)cc32)c(C)c1 (centres undefined)	-0.1	x	x	u	-7.7%	u
O=c1cc(O)nc(SCc2ccc(Cl)cc2)[nH]1	-0.3	5.2	-17.4	0.8%	-3.1%	-1.0%
CCN(C[C@H]1N[C@@](Cc2ccccc2)(C(=O)OC)[C@H]2C(=O)N(Cc3ccccc3)C(=O)[C@@H]12)C(=O)C1CCCCC1	-25.8	-17.7	-57.4*	u	-2.3%	13µM*
COc1ccc(C(O)(CCC(C)C)C(CN2CCOCC2)c2ccc(Cl)cc2)cc1 (centres undefined)	-3.3	-81.4*	2.5	u	x	14.6µM*
Cc1oc(C)c2c(=O)ccc3c(c12)OC(N)=C(C#N)C3c1ccccc1 (centres undefined)	-3.5	-8.5	-12.4	u	1.2%	u
CCS(=O)(=O)N1CCc2cc(C(=O)Nc3cc([N+](=O)[O-])ccc3C)ccc21	-2.9	x	x	u	0.9%	-22.9%
Cc1ccccc1OCC(O)CNC1CCCC1 (centres undefined)	-8.6	11.2	-1.9	-0.8%	-0.2%	-5.9%
Clc1ccc2nc(-c3ccccn3)c(Nc3ccc4c(c3)OCO4)n2c1	-17.5	6.3	-59.7*	u	-1.5%	20.6µM*
O=C(/C=C/c1c(F)cccc1Cl)N1CCc2ccccc2C1	-6.2	-63.1*	19.0	u	x	u
CC1=NN(c2nc(-c3ccc(C)cc3)cs2)C(=O)C1N=Nc1ccc(C(N)=O)cc1 (centres undefined)	-0.5	39.5	u	4.61µM*	x	5.17µM*
CC(=O)CCc1c(C)nc2ccc(C)cc2c1Cl	-0.9	u	5.2	-7.9%	x	5.17µM*
CCc1ccccc1NC(=O)Nc1cc(C(=O)NCc2ccccc2OC)ccc1N1CCCC1	-4.5	x	x	14.6µM*	0.1%	u
CC(=O)Nc1cccc(O)c1	82.6*!	13.1	-0.9	14.9%	1.1%	u
COc1cc(C2Nc3ccccc3C(=O)N2Cc2ccco2)ccc1O (centres undefined)	x	x	x	u	3.8%	u
Cc1cc(C(=O)Nc2ccon2)ccc1[N+](=O)[O-]	6.1	-2.4	10.3	14.7%	x	-28.2%
CCOC(=O)c1ccc(NC(=O)CC2C(=O)N(c3ccc(F)cc3)C(=O)N2Cc2ccc3c(c2)OCO3)cc1 (centres undefined)	13.5	x	x	u	0.1%	u
Cc1ccc(S(=O)(=O)CCC(=O)Nc2nc(-c3cccnc3)cs2)cc1	2.8	-9.6	14.0	14.6µM*	-0.4%	u
O=C(N/N=C/c1cccc2ccccc12)c1ccncc1	0.4	-1.7	-14.0	2.4%	-0.2%	-16.2%
